Results from PubChem BioAssay (Tox21).
“And” between values parts separate entries of the source, which are not always exact repeats. Identical values can stand only once. Results filed as inconclusive are left out. Entries that show only a call come without a potency. The source holds several records for some structures; these can differ, active in one and inactive in another. The source made the active and inactive calls. Calls follow the shape of the dose curve; as a rule, active = well fitted cell-killing curve with a large enough effect in the repeat runs; inconclusive = weak or mixed curves; inactive = no such curve, though single readings can be large or run the other way.
Potency is read from the fitted curve at half-maximal effect.

Test: qHTS assay for identifying genotoxic compounds that show differential cytotoxicity against isogenic chicken DT40 cell lines with known DNA damage response pathways - Rad54/Ku70 mutant cell line (AID 743015); also: nearly all actives have a fitted effect of over 60% in size
Conditions: DT40 Rad54/Ku70 mutant viability, CellTiter-Glo, 40 h; series mostly up to 66.8 µM
Text: National Center for Advancing Translational Sciences [NCATS]
NIH Chemical Genomics Center [NCGC]
U.S. Environmental Protection Agency [EPA]
National Institutes of Environmental Health Sciences [NIEHS]
National Toxicology Program [NTP]
U.S. Food and Drug Administration [FDA]
DNA repair pathways play a critical role in cellular homeostasis by repairing DNA damage induced by endogenous processes and xenobiotics. Isogenic chicken DT40 cell lines deficient in different DNA repair pathways can be used to identify genotoxic compounds and aid in characterizing the nature of the DNA damage induced. Two DNA repair-deficient cell lines with disrupted genes, Rad54/Ku70 or Rev3, were used to screen the Tox21 10K compound library. Possible genotoxicity was based on the presence of a significant increase in cytotoxicity in one or more of the DNA repair-deficient cell lines compared to that observed in the parental DNA repair-proficient cell line. CellTiter Glo viability assay (Promega, Madison, WI) was used to measure cell viability in these cells after compound treatment. This assay includes the data from the Rad54/Ku70 mutant cell line.
Tox21 Assay Protocol Summary:
300 DT40 mutant cells in 5 uL/well were dispensed into white, solid-bottom 1536-well plates using a Multidrop Combi (ThermoFisher Scientific, Waltham, MA) dispenser. After the assay plates were incubated at 37 C/5% CO2 for approximately 0.5 hour, 23 nL of compounds dissolved in DMSO, positive controls or DMSO only was transferred into the assay plate by a pintool work station (Kalypsys, San Diego, CA). The assay plates were incubated at 37 C/5% CO2 for 40 hours. After 5 uL per well of CellTiter-Glo reagent was added into each well of the assay plates, the plates were incubated for 30 min at room temperature and the luminescence intensity of the plates was measured using a ViewLux (PerkinElmer, Shelton, CT) plate reader.
With `NC[C@H]1O[C@H](O[C@H]2[C@H](O[C@@H]3O[C@H](CO)[C@@H](O)[C@H]3O)C(O)[C@H](N)C[C@@H]2N)[C@H](N)[C@@H](O)[C@@H]1O` (stereo not given in full) the Potency was “inactive”. For `CCCCCCOC(=O)C(C)CC` (stereo not given), the Potency was “inactive”. With `Cc1c(C)c2c(c(C)c1OC(=O)c1cccnc1)CC[C@@](C)(CCC[C@H](C)CCC[C@H](C)CCCC(C)C)O2` the Potency was “inactive”. With `CNC(=O)c1ccccc1Sc1ccc2c(/C=C/c3ccccn3)n[nH]c2c1` the Potency was 2.66 µM (active). In the case of `C#CC1(O)CC[C@H]2[C@@H]3CCC4=CCCC[C@@H]4[C@H]3CC[C@@]21C` (stereo not given in full), the Potency is reported as 11.4 µM (active) and 15.4 µM (active). For `CCCCCc1ccc(Cl)cc1`, the Potency was “inactive”. With `CC1(C)[C@@H](O)CC[C@]2(C)[C@H]3C(=O)C=C4[C@@H]5C[C@@](C)(C(=O)O)CC[C@]5(C)CC[C@@]4(C)[C@]3(C)CC[C@@H]12` the Potency was 2.37 µM (active) and inactive. With `FC(F)(F)c1cccc(Cl)c1` the Potency was “inactive”. In the case of `CC[N+](CC)(CC)CCOc1ccc(/C=C/c2ccccc2)cc1`, the Potency is reported as 944 nM (active) and 750 nM (active). In the case of `CC[N+](CC)(CC)CCOC(=O)C(C1CCCC1)C1CCCC1`, the Potency is reported as 8.41 µM (active). In the case of `CCCCCCCCCCCCCCCC[N+](C)(C)CC`, the Potency is reported as 473 nM (active) and 866 nM (active). For `Cc1ccc(C(C)C)cc2c(C)ccc1-2`, the Potency was “inactive”. In the case of `CCCCC/C=C\C/C=C\CCCCCCCC(=O)O`, the Potency is reported as “inactive and 54.5 µM (active)”. In the case of `COC(=O)Nc1nc2ccc(C(=O)c3ccccc3)cc2[nH]1`, the Potency is reported as 0.403 µM (active). With `O=C1OC2(c3ccc(O)cc3Oc3cc(O)ccc32)c2ccc(N=C=S)cc21` the Potency was “inactive”. With `O=C(/C=C/c1ccccc1)OC/C=C/c1ccccc1` the Potency was 13.7 µM (active). In the case of `Cc1ccc(O)c(O)c1`, the Potency is reported as 21.1 µM (active). With `CC(=O)Oc1cc2c(s1)CCN(C(C(=O)C1CC1)c1ccccc1F)C2` (stereo not given) the Potency was “inactive”. For `CCn1c2ccccc2c2cc([N+](=O)[O-])ccc21`, the Potency was 54.5 µM (active). With `O=C(Oc1ccccc1)Oc1ccccc1` the Potency was “inactive”. For `O=C1CCc2ccc(OCCCCN3CCN(c4cccc(Cl)c4Cl)CC3)cc2N1`, the Potency was 6.68 µM (active). For `CN(C)c1ccc(C(=C2C=CC(=[N+](C)C)C=C2)c2ccc(N(C)C)cc2)cc1`, the Potency was 422 nM (active) and 483 nM (active) and 193 nM (active). In the case of `CN(C)Cc1cc(C(C)(C)C)c(O)c(C(C)(C)C)c1`, the Potency is reported as 17.2 µM (active). With `O=C(O)O` the activity change, negative = cytotoxicity was -2.06% [at 8.55 µM] (inactive). With `Nc1ccc(Oc2ccc(Cl)cc2)cc1` the Potency was 59.8 µM (active). With `CCC(=O)OC(=O)CC` the Potency was “inactive”. In the case of `C[C@H]1NCc2cc(-c3ccc4c(=O)c(C(=O)O)cn(C5CC5)c4c3OC(F)F)ccc21`, the Potency is reported as “inactive”. For `OCC(F)(F)F`, the Potency was “inactive”. With `CN1CCCCC1CCN1c2ccccc2Sc2ccc(S(C)=O)cc21` (stereo not given) the Potency was 29.8 µM (active). For `CCCCCCCC/C=C\CCCCCCCCN`, the Potency was “inactive”. In the case of `Cc1c(C)c2c(c(C)c1O)CC[C@@](C)(CCC[C@H](C)CCC[C@H](C)CCCC(C)C)O2`, the Potency is reported as “inactive”. In the case of `O=[N+]([O-])c1ccc(F)c(Cl)c1`, the Potency is reported as “inactive”. With `O=C(/C=C/c1ccc(O)c(O)c1)O[C@@H](C(=O)O)[C@@H](OC(=O)/C=C/c1ccc(O)c(O)c1)C(=O)O` the Potency was “inactive”. In the case of `CC(C(=O)O)c1ccc2c(c1)[nH]c1ccc(Cl)cc12` (stereo not given), the Potency is reported as “inactive”. In the case of `Nc1ccc(C(=O)O)c(O)c1`, the Potency is reported as “inactive”. With `C=CCn1c(=O)n(CC=C)c(=O)n(CC=C)c1=O` the Potency was “inactive”. With `Cc1cccc(C(=O)O)c1O` the Potency was “inactive”. With `C=C(CC)C(=O)c1ccc(OCC(=O)O)c(Cl)c1Cl` the Potency was 29.8 µM (active) and 48.2 µM (active). With `O=C(O)CCN(C1(C(=O)NO)CCCC1)S(=O)(=O)c1ccc(Oc2ccc(F)cc2)cc1` the Potency was “inactive”. For `O=C(c1ccc(O)c(O)c1)c1ccc(O)cc1O`, the Potency was 8.62 µM (active).
